Source: the supplement of paper PMC10127200
Counter-ions that a name gives are not always drawn.

Assays:
Assay in all cases: Euclidean distance of Cell Painting phenotypic profile (signed KS, 77 features) to DMSO centroid (dimensionless distance); 5 or 10 uM (library dependent); higher = stronger phenotypic change vs DMSO (phenoactivity)
Settings in all cases: 48 h
786-O = tested on: 786-O
Outline: (§1)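 Harmony extracted 77 features from 20X confocal images (9 fields/well) of stained cells, scoring each as a signed Kolmogorov-Smirnov statistic against same-plate vehicle wells. The cells, five cancer lines and a healthy fibroblast line, had received library compounds for 48 h at 10 or 5 uM depending on library, with 0.1% DMSO final. Phenoactivity is the Euclidean distance from each plate-position-corrected, correlation-weighted, top-dose replicate-averaged profile to the median vehicle profile.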

A549 = tested on: A549
Outline: as §1

FB = tested on: FB
Outline: as §1

HEPG2 = tested on: HEPG2
Outline: as §1

OVCAR4 = tested on: OVCAR4
Outline: as §1

| SMILES | Euclidean distance (786-O) | Euclidean distance (A549) | Euclidean distance (FB) | Euclidean distance (HEPG2) | Euclidean distance (OVCAR4) |
| --- | --- | --- | --- | --- | --- |
| COc1ccc(CC(C)NCC(O)c2ccc(O)c(NC=O)c2)cc1 (stereo not given) [Formoterol Hemifumarate] | 1.29 | 0.672 | 0.886 | 1.15 | 1.94 |
| C=C1CC[C@@H]2[C@](C)(CO)[C@H](O)CC[C@@]2(C)[C@@H]1C/C=C1/C(=O)OC[C@H]1O [Andrographolide] | 2.41 | 1.6 | 1.96 | 1.62 | 1.67 |
| COCCCOc1cc(C[C@@H](C[C@H](N)[C@@H](O)C[C@H](C(=O)NCC(C)(C)C(N)=O)C(C)C)C(C)C)ccc1OC [Aliskiren Hemifumarate] | 0.778 | 0.371 | 0.622 | 0.506 | 0.752 |
| C=C(NC(=O)C(=C)NC(=O)c1csc(C2=N[C@@H]3c4csc(n4)[C@H]4NC(=O)c5csc(n5)[C@H]([C@](C)(O)[C@@H](C)O)NC(=O)[C@H]5CSC(=N5)/C(=C/C)NC(=O)[C@H]([C@@H](C)O)NC(=O)c5csc(n5)[C@]3(CC2)NC(=O)[C@H](C)NC(=O)C(=C)NC(=O)[C@H](C)NC(=O)[C@H]([C@@H](C)CC)N[C@@H]2C=Cc3c([C@H](C)O)cc(nc3[C@H]2O)C(=O)O[C@@H]4C)n1)C(N)=O [Thiostrepton] | 4.46 | 2.6 | 4.95 | 4.36 | 2.62 |
| S=C(N/N=C1/CCCc2cccnc21)N1CCN(c2ccccn2)CC1 | 3.03 | 3.6 | 3.2 | 2.23 | 1.11 |
| Cc1c(OCC(F)(F)F)ccnc1C[S+]([O-])c1nc2ccccc2[nH]1 (stereo not given) [Lansoprazole] | 1.16 | 2.3 | 0.815 | 1.08 | 0.948 |
| Cc1ccc(Sc2ccccc2N2CCNCC2)c(C)c1 [Vortioxetine] | 2.68 | 2.71 | 2.68 | 5.06 | 2.43 |
| O=C(c1ccccc1)c1ccc2n1CCC2C(=O)O (stereo not given) [Ketorolac tromethamine salt] | 0.861 | 0.868 | 0.834 | 0.47 | 0.82 |
| O=C(/C=C/C=C/c1ccc2c(c1)OCO2)N1CCCCC1 [Piperine] | 1.7 | 0.714 | 1.06 | 0.563 | 1.49 |
| CC(C(=O)O)c1ccc(-c2ccccc2)c(F)c1 (stereo not given) [Flurbiprofen] | 0.962 | 0.696 | 1.21 | 0.393 | 1.27 |
| O=C(Nc1ccc(OC(F)(F)Cl)cc1)c1cnc(N2CC[C@@H](O)C2)c(-c2cc[nH]n2)c1 [Asciminib (ABL001)] | 1.54 | 1.72 | 1.32 | 1.2 | 1.39 |
| Cc1ccc(C(=O)Nc2ccc(CN3CCN(C)CC3)c(C(F)(F)F)c2)cc1C#Cc1cnc2[nH]ncc2c1 [GZD824 Dimesylate] | 4.23 | 4.68 | 5.04 | 5.49 | 4.87 |
| COC(=O)/C=C/C(=O)OC [Dimethyl Fumarate] | 1.01 | 1.07 | 0.598 | 1 | 1.15 |
| CC1(C)C[C@@H]1C(=O)N/C(=C\CCCCSC[C@H](N)C(=O)O)C(=O)O [Cilastatin] | 0.899 | 0.574 | 1.49 | 0.578 | 0.796 |
| CC[C@H](C)[C@H](N)C1=N[C@H](C(=O)N[C@@H](CC(C)C)C(=O)N[C@H](CCC(=O)O)C(=O)N[C@H](C(=O)N[C@H]2CCCCNC(=O)[C@H](CC(N)=O)NC(=O)[C@@H](CC(=O)O)NC(=O)[C@H](Cc3cnc[nH]3)NC(=O)[C@@H](Cc3ccccc3)NC(=O)[C@H]([C@@H](C)CC)NC(=O)[C@@H](CCCN)NC2=O)[C@@H](C)CC)CS1 [Bacitracin] | 1.65 | 1.13 | 0.901 | 0.726 | 1.22 |
| COCCOC(=O)C1=C(C)NC(C)=C(C(=O)OC/C=C/c2ccccc2)C1c1cccc([N+](=O)[O-])c1 (stereo not given) [Cilnidipine] | 2.22 | 1.04 | 1.29 | 1.61 | 1.46 |
| CN1CC[C@@H](NC(=O)Nc2ccc(C#N)cc2)C[C@@H]1c1nc2ccccc2[nH]1 | 2.28 | 1.79 | 3.81 | 1.1 | 1.73 |
| CC(C)(C)CC(C)(C)c1ccc(O)c(Cc2ccc(Cl)cc2Cl)c1 [Clofoctol] | 1.64 | 1.84 | 1.21 | 0.886 | 1.7 |
| CCOCCn1c(N2CCCN(C)CC2)nc2ccccc21 [Emedastine] | 0.676 | 0.686 | 0.988 | 0.905 | 0.553 |
| CCn1cc(C(=O)O)c(=O)c2cnc(N3CCNCC3)nc21 [Pipemidic acid] | 1.47 | 0.855 | 1.02 | 0.639 | 1.13 |
| N[C@H]1C(O)O[C@H](CO)[C@@H](O)[C@@H]1O (stereo not given in full) [Glucosamine] | 0.508 | 0.407 | 0.896 | 1.07 | 1.28 |
| O=c1c(-c2ccc(O)cc2)coc2c([C@@H]3O[C@H](CO)[C@@H](O)[C@H](O)[C@H]3O)c(O)ccc12 [Puerarin] | 0.929 | 0.728 | 0.661 | 0.584 | 1.35 |
| COc1ccc2cc3[n+](cc2c1OC)CCc1cc2c(cc1-3)OCO2 [Berberine chloride] | 1.19 | 1.36 | 2.07 | 1.41 | 1.31 |
| COC(=O)OCOc1c2n(ccc1=O)N([C@@H]1c3ccccc3SCc3c1ccc(F)c3F)[C@@H]1COCCN1C2=O [Baloxavir marboxil] | 0.818 | 1.3 | 1.58 | 0.558 | 0.843 |
| CNCCCC1c2ccccc2C=Cc2ccccc21 [Protriptyline hydrochloride] | 1.15 | 0.784 | 1.82 | 1.74 | 0.952 |

| SMILES | Euclidean distance (786-O) | Euclidean distance (A549) | Euclidean distance (FB) | Euclidean distance (HEPG2) | Euclidean distance (OVCAR4) |
| --- | --- | --- | --- | --- | --- |
| C[C@]12C=CC(=O)C=C1CC[C@H]1[C@@H]3C[C@@H](O)[C@](O)(C(=O)CO)[C@@]3(C)C[C@H](O)[C@@]12F [Triamcinolone] | 0.975 | 1.88 | 1.81 | 1.35 | 1.94 |
| CN[C@@H](C)C(=O)N[C@H](C(=O)N1CCC[C@H]1c1nc(C(=O)c2ccc(F)cc2)cs1)C1CCCCC1 | 1.14 | 1.17 | 1.22 | 1.51 | 2.13 |
| CCCCC1(COC(=O)CCC(=O)O)C(=O)N(c2ccccc2)N(c2ccccc2)C1=O [Suxibuzone] | 0.771 | 0.893 | 1.12 | 0.518 | 1.57 |
| Cc1ccsc1C(=CCCN1CCC[C@@H](C(=O)O)C1)c1sccc1C [Tiagabine] | 0.676 | 0.377 | 0.779 | 0.574 | 1.14 |
| COc1c(O)cc2c(c1O)[C@@H]1O[C@H](CO)[C@@H](O)[C@H](O)[C@H]1OC2=O [Bergenin] | 1.22 | 0.742 | 0.906 | 0.765 | 2.16 |
| O=C1N=C(O)NC1(c1ccccc1)c1ccccc1 [Phenytoin Sodium] | 0.861 | 0.644 | 0.99 | 0.976 | 0.588 |
| Nc1ccc2cc3ccc(N)cc3nc2c1 [Proflavine Hemisulfate] | 4.95 | 4.91 | 5.65 | 5.57 | 5.46 |
| Cc1cccn2c(=O)c(-c3nnn[nH]3)cnc12 [Pemirolast potassium] | 1.31 | 0.747 | 0.893 | 0.682 | 1.05 |
| NCCCC(N)(C(=O)O)C(F)F (stereo not given) [Eflornithine hydrochloride hydrate] | 1.45 | 1.26 | 1.21 | 0.792 | 1.43 |
| COc1ccc(CN(CCN(C)C)c2ccccn2)cc1 [Pyrilamine Maleate] | 0.832 | 0.864 | 1.11 | 0.605 | 1.5 |
| CC12CCC(CC1)C(C)(C)O2 [Eucalyptol] | 0.884 | 0.614 | 0.855 | 0.869 | 0.746 |
| Nc1ccncc1N [3.4-Diaminopyridine] | 1.58 | 1.24 | 1.38 | 0.828 | 1.15 |
| Cc1nnc(SCC2=C(C(=O)O)N3C(=O)[C@@H](NC(=O)Cn4cnnn4)[C@H]3SC2)s1 [Cefazolin] | 1.28 | 0.455 | 1.6 | 0.891 | 1.58 |
| CCC1(c2ccccc2)C(=O)NCNC1=O [Primidone] | 1.2 | 0.708 | 1.19 | 0.442 | 2.2 |
| O=C(C1CCCCC1)N1CC(=O)N2CCc3ccccc3C2C1 (stereo not given) [Praziquantel] | 0.868 | 0.773 | 0.97 | 0.33 | 1.36 |
| CC[C@H](C)[C@H](N)C1=N[C@H](C(=O)N[C@@H](CC(C)C)C(=O)N[C@H](CCC(=O)[O-])C(=O)N[C@H](C(=O)N[C@H]2CCCCNC(=O)[C@H](CC(N)=O)NC(=O)[C@@H](CC(=O)[O-])NC(=O)[C@H](Cc3cnc[nH]3)NC(=O)[C@@H](Cc3ccccc3)NC(=O)[C@H]([C@@H](C)CC)NC(=O)[C@@H](CCCN)NC2=O)[C@@H](C)CC)CS1.[Zn+2] [Bacitracin Zinc] | 0.919 | 0.811 | 0.932 | 1.77 | 1.44 |
| Clc1ccc(COC(Cn2ccnc2)c2ccc(Cl)cc2Cl)c(Cl)c1 (stereo not given) [Miconazole Nitrate] | 1.25 | 1.35 | 0.864 | 0.872 | 0.979 |
| O=C1c2ccccc2C(=O)C1c1ccccc1 [Phenindione] | 0.966 | 1.04 | 1.16 | 0.74 | 1.1 |
| CC(=O)[C@@]1(O)CC[C@H]2[C@@H]3CCC4=CC(=O)CCC4=C3[C@@H](c3ccc(N(C)C)cc3)C[C@@]21C [Ulipristal] | 0.949 | 1.22 | 1.05 | 1.13 | 0.761 |
| O=C(O)c1cc(O)c2c(c1)[C@H]([C@H]1c3cc(C(=O)O)cc(O)c3C(=O)c3c(O[C@@H]4O[C@H](CO)[C@@H](O)[C@H](O)[C@H]4O)cccc31)c1cccc(O[C@@H]3O[C@H](CO)[C@@H](O)[C@H](O)[C@H]3O)c1C2=O [Sennoside A] | 0.91 | 0.674 | 1.07 | 0.438 | 1.12 |
| NC(=O)c1ncn([C@@H]2O[C@H](CO)[C@@H](O)[C@H]2O)c1O [Mizoribine] | 1.26 | 0.927 | 0.917 | 0.657 | 0.855 |
| OCCOCCN1CCN(C2=Nc3ccccc3Sc3ccccc32)CC1 [Quetiapine] | 0.8 | 0.671 | 0.864 | 1.02 | 0.901 |
| CN(C)CCOC(c1ccccc1)c1ccccc1 [Diphenhydramine HCl] | 0.916 | 0.411 | 0.777 | 0.793 | 0.518 |
| CO[C@@]12[C@H](COC(N)=O)C3=C(C(=O)C(C)=C(N)C3=O)N1C[C@@H]1N[C@@H]12 [Mitomycin C] | 3.14 | 3.37 | 3.89 | 3.46 | 3.61 |
